# This excerpt belongs to a sample that is enriched for hits.
# Artemis endo inh: blocks endonuclease activity of human Artemis | Q96SD1 | recombinant Artemis, quenched FAM hairpin cleavage fluorescence | actives 0.78% (n = 30,000) | AID 686954 | inhibition, % at 10 µM;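 active means at 10 µM dose, at least 30% inhibition, measured as corrected fluorescence normalized to stimulator and neutral control wells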
# * marks the source's active call; other numbers are inactive results.
SMILES,Artemis endo inh
Cn1c(CC(=O)Nc2ccccc2)nnc1SCCOc1ccccc1,-1.6
Cc1cc2c(=O)n(CC(=O)NCC(=O)N3CCN(Cc4ccccc4)CC3)cnc2s1,-1.8
COc1ccc2c3c(c(=O)oc2c1OCC(N)=O)CCCC3,7.0
O=C(O)CNc1nc(Cl)ccc1[N+](=O)[O-],7.6
CCn1c(SCc2ccc(F)cc2)nnc1-c1nn(-c2ccccc2)ccc1=O,6.3
Cc1ccc(S(=O)(=O)N2CCN(C(=O)CSc3nnnn3C)C2)cc1,-1.1
COc1cccc(-c2csc(NC(C)=O)n2)c1,-4.9
Cc1cc(C)c(S(C)(=O)=O)c(Sc2ccc(Cl)cc2)n1,1.8
Cc1cc(C)cc(OC(=O)N2CCOCC2)c1,-11.2
CCc1nccn1S(=O)(=O)c1ccc(Br)cc1Br,-4.5
COC(=O)CCN(C(=O)c1cccc(OC(C)=O)c1)c1ccccn1,-1.7
CN(C)CCC(=O)NCC1OCCc2ccccc21 (centres undefined),-12.0
N#Cc1c(-c2ccccc2)c(-c2ccccc2)nn(CC(=O)NNC(=O)Nc2ccc(Cl)c(Cl)c2)c1=O,30.1*
CCCCCCSc1nc(O)c(C2OC(=O)c3c2ccc(OC)c3OC)c(=O)n1-c1ccccc1 (centres undefined),13.9
Cc1c(NC(=O)CSc2nc3ccccc3s2)c(=O)n(-c2ccccc2)n1C,-6.5
CC(=O)Nc1ccc(C(=O)N2CCCC2)cc1,-1.1
COc1ccc(NC(=S)Nc2ccc(OCc3ccccc3)cc2)cc1OC,-2.6
O=C(CN1C(=O)NC2(CCCCCC2)C1=O)Nc1ccc(S(=O)(=O)N2CCOCC2)cc1,-8.7
CSc1nnc(-c2ccccc2N=Cc2c(C)[nH]n(-c3ccc4ccccc4c3)c2=O)c(=O)[nH]1,31.9*
Cc1ccc(/C=C/C(=O)N2CC(C)CC(C)C2)o1 (centres undefined),2.8
O=C(Nc1ncc2c(n1)CC(c1ccco1)CC2=O)c1ccccc1 (centres undefined),-3.2
Clc1ccc(-c2cn3cccnc3n2)cc1,-4.0
COC(=O)CNC(=O)CN1C(=O)N(c2ccc(Cl)cc2)C(N(O)C(=O)Nc2ccc(Cl)cc2)C1(C)C (centres undefined),14.8
CC(C)Cc1nnc(NC(=O)c2ccc([N+](=O)[O-])cc2)s1,2.9
COc1ccc(NC(=O)CN(C)C(=O)c2ccc(C)s2)cc1,-1.5
SMILES,Artemis endo inh
Cc1ccc2c(c1)c1cccc3c1n2CCN3CCC(N)=O,8.5
C=CCc1c(OC)ccc2ccc(=O)oc12,-2.5
COc1ccc(C(=O)NCCCn2ccnc2)cc1,-4.1
O=C(Nc1ccc2nc(-c3ccco3)c(-c3ccco3)nc2c1)NC1CC1,49.5*
Cc1ccc(NC(=O)CC2SC(=O)N(c3ccccc3)C2=O)cc1 (centres undefined),-4.3
O=C(CCCc1ccccc1)Nc1cccnc1,-5.4
COc1cccc(/C=N/Nc2nn3cnnc3c3ccccc23)c1O,35.0*
CCOc1ccc2nc(NC(=O)C3CCCN(S(=O)(=O)c4cccs4)C3)sc2c1 (centres undefined),34.3*
CCOC(=O)C(C(=O)Nc1ccc(C)cc1)C1CCCCC1 (centres undefined),-3.4
O=c1c2nnn(Cc3ccccc3)c2ncn1-c1ccccc1,4.1
COc1ccc(Nc2nc(N3CCCC3)c3ccccc3n2)cc1,33.4*
Cc1cc(/C=N/n2cnnc2)c(C)n1-c1cccc(Cl)c1,9.8
O=C(CCCNS(=O)(=O)c1cccc2nsnc12)NC1CCCCC1,-1.1
CC(C)NC(=O)/C(=C/c1ccco1)c1ccccc1,-7.5
CCc1ccc2nc(N3C(=O)C(O)=C(C(=O)c4ccco4)C3c3cccs3)sc2c1 (centres undefined),43.1*
COc1ccccc1S(=O)(=O)Nc1ccc(-c2nnc3n2CCCCC3)cc1,-4.5
OC1CCN(c2c3c(nc4cc(-c5ccc(Cl)cc5)nn24)CCC3)CC1,3.9
NS(=O)(=O)c1cccnc1Nc1c(Cl)cccc1Cl,-4.8
C1CCC(c2nn3c(-c4n[nH]c5c4CCC5)nnc3s2)CC1,6.0
CC1CC(C)CN(S(=O)(=O)c2cccc(C(=O)OCCN3CCCC3=O)c2)C1 (centres undefined),-2.0
O=C(O)CCC(=O)N1CCN(c2nc(-c3ccccc3Cl)c3cc(Br)ccc3n2)CC1,10.6
O=C(COC(=O)c1cc(-c2ccc(Cl)s2)nc2ccccc12)NCc1ccco1,32.1*
O=C(Nc1nc2ccccc2s1)C1CC(=O)N(c2ccc(Cl)cc2)C1 (centres undefined),5.3
CCOc1nc(NCc2ccco2)nc(Nc2ccc(OC)cc2)n1,4.8
C[C@H](NS(=O)(=O)c1ccccc1F)C(=O)OCC(=O)N1CCc2ccccc21,-3.6
SMILES,Artemis endo inh
CC1CCCC(C)N1C(=O)Cn1cc(/C=C2/C(=O)Nc3ccccc32)c2ccccc21 (centres undefined),19.2
CC(=O)N(/N=C1\Sc2ccccc2C1=O)c1ccc(C)cc1C,10.1
CCOc1ccc(/C(O)=C2/C(=O)C(=O)N(c3nc(C)c(C)s3)C2c2ccco2)cc1 (centres undefined),42.8*
Cc1ccc(-c2cc(C(=O)NCCCn3ccnc3)c3cc(Br)ccc3n2)o1,31.0*
Nc1ccc(C(=O)OCc2nc3c(ccc4ccccc43)[nH]2)cc1,18.1
Cc1ccc(C(=O)c2c(C)oc3c2C(=O)C(=O)c2ccccc2-3)cc1,55.0*
CCn1c(NN)nc2sc3c(c2c1=O)CCC3,0.6
Cc1c(Cc2c(Cl)cccc2Cl)c(=O)ccn1C(C)c1ccccc1 (centres undefined),-3.7
COc1ccc(C(=O)c2c(C(F)(F)F)oc3c2C(=O)c2ccccc2C3=O)cc1,27.6
C(=N\N1CCN(C2c3ccccc3-c3ccccc32)CC1)/c1cccnc1,8.5
COc1cccc(NC(=O)Cn2c(=O)c3c(ncn3Cc3ccccc3)n(Cc3ccccc3)c2=O)c1,-13.6
CCOC(=O)NC(Nc1ccc(S(N)(=O)=O)cc1)(C(=O)OCC)C(F)(F)F (centres undefined),-1.7
O=C(NNc1c2ccccc2nc2ccccc12)c1ccc(O)cc1O,38.1*
CCOC(=O)C(C)N1N=C(/C=C/c2ccc(OC)cc2)CCC1=O (centres undefined),8.2
CNC(=O)CC(=O)Nc1ccccc1C(=O)O,-4.9
O=C(O)c1cc(-c2ccccc2Cl)n[nH]1,-8.9
COc1ccccc1NC(=O)C(=O)N/N=C(\C)CC(=O)Nc1ccc(OCc2ccccc2)cc1,32.9*
CCNc1ccc(Br)cc(C(=O)/C=C/c2ccc3c(c2)OCO3)c1=O,34.3*
c1ccc2c(N3CCCC3)nc(-c3ccncc3)nc2c1,3.2
C=CCN1C=CC(=C/C=C(/C#N)C(=O)OCC)C=C1,-24.4
O=C(N/N=C\c1ccc(Cl)s1)c1cccs1,1.2
Cc1cc(NC(=O)CSc2nc3ccccc3c(=O)n2-c2ccccc2)no1,-5.7
O=C(Nc1nc2n(n1)C(c1ccccc1)CC(c1ccc(Cl)cc1)N2)c1ccco1 (centres undefined),31.3*
COc1cc(-n2ccnc2SC)c(Cl)cc1Cl,51.5*
CC(=O)OC(C(=O)NCc1ccc(F)cc1)c1ccccn1 (centres undefined),-6.5
SMILES,Artemis endo inh
Cc1cccc(-n2nnnc2SCc2csc(-c3ccccc3)n2)c1,8.0
COc1ccc(C2NC(=O)c3sc4nc(C)c(C(C)=O)c(-c5ccc(Cl)cc5)c4c3N2)cc1 (centres undefined),4.3
COc1ccc(CCN(C(=O)c2cccc(F)c2)C2CC(=O)N(c3ccc(OC)cc3)C2=O)cc1 (centres undefined),-1.3
Cc1cc(/C=N/n2cnnc2)c(C)n1-c1ccc(OCc2ccc(Cl)cc2Cl)cc1,42.2*
Clc1ccc(-c2n[nH]c3c2CCC3)cc1Cl,10.4
COc1ccc(C(=O)N2c3ccccc3C(=O)OC2c2ccc3c(c2)OCO3)cc1 (centres undefined),-7.6
CN(CC(=O)Nc1ccccc1Br)Cc1nc2ccccc2c(=O)[nH]1,1.5
CC1Cc2ccccc2N1C(=O)CSc1nc2c(c(=O)n(C)c(=O)n2C)n1Cc1ccc(F)cc1 (centres undefined),11.7
